From PubChem BioAssay (NCATS)
Values joined by “and” are separate entries in the source; they are usually repeats but may differ in a detail not shown here. Equal entries are not always repeated. Records with an inconclusive call do not appear. Values without a mark were called inactive. Active and inactive are the calls of the source.

assay: qHTS assay for small molecule agonists of the antioxidant response element (ARE) signaling pathway (AID 651741; active = well fitted activation curve with a large enough effect in the signal ratio; the % refers to the signal ratio; also: potency is read from the fitted curve at half-maximal effect; as to activation: % of control where 0% means no effect); conditions: HepG2 ARE-bla reporter, beta-lactamase FRET ratio, 16 h; series mostly up to 96 µM; activation: at the top concentration
How it was run: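 Compounds in DMSO are pinned onto HepG2 ARE-bla cells (2,000/well) that were preincubated 5 h; plates stay 16 h at 37 C, then beta-lactamase activity is detected with LiveBLAzer B/G substrate by fluorescence.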

Row | Compound | activation [%] | Potency
1 | CCCCCCCCCCCCc1ccccc1 | 5.11 | –
2 | CCCCCCCCCCCC(=O)OC | – | 24.3 µM (active)
3 | CCOC(=O)c1ccccc1C | 4.63 | –
4 | CCCCCCCCCCCC[N+](C)(C)C | – | 19.3 µM (active)
5 | CCCC/C=C\CCCCCCCCCC=O | 0.343 | –
6 | CCCCCCCCCCCCN | 7.08 | –
7 | CCC(O)OCCCOC (configuration not stated) | -1.28 | –
8 | C=CCCCCCCCCCC | -2.28 | –
9 | Oc1ccc(C(c2ccc(O)cc2)C(Cl)(Cl)Cl)cc1 | – | 54.5 µM (active)
10 | CC(C)(N=C=O)c1cccc(C(C)(C)N=C=O)c1 | 1.91 | –
11 | CCCCCCCC/C=C\CCCCCCCCO | 1.54 | –
12 | CCCCCCCC[Si](OCC)(OCC)OCC | 0.23 | –
13 | CCCCCCCCCCCCCCCO | 7.58 | –
14 | O=S(=O)(O)c1cc(S(=O)(=O)O)c2c(N=Nc3ccccc3)c(O)ccc2c1 | 8.41 | –
15 | Cc1ccc(C(C)(C)C)c(O)c1 | 0.0539 | –
16 | CC(COc1ccc(C(C)(C)C)cc1)OS(=O)OCCCl (configuration not stated) | – | 27.3 µM (active)
17 | CCOC(=O)NCCOc1ccc(Oc2ccccc2)cc1 | – | 30.6 µM (active)
18 | COC(OC)(C(=O)c1ccccc1)c1ccccc1 | 9.61 | –
19 | CCOCCOCCOC(C)=O | -3.67 | –
20 | CCOc1ccc(NC(=O)OC(C)C)cc1OCC | -3.67 | –
21 | CCCCCCC(C)(C)S | -1.16 | –
22 | CC(C)Nc1nc(N)nc(Cl)n1 | 5.67 | –
23 | CCC(C)OC(=O)N1CCCCC1CCO (configuration not stated) | -7.09 | –

assay: qHTS assay for small molecule activators of the p53 signaling pathway (AID 651743; active = well fitted activation curve with a large enough effect in the signal ratio, not every such curve was filed as active; the % refers to the signal ratio; also: % of control where 0% means no effect); conditions: HCT-116 p53RE-bla, beta-lactamase FRET ratio, 16 h; activation: active compounds read high
How it was run: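 Cell-based beta-lactamase reporter (p53 response elements, HCT-116 background). After a 5-hour preincubation, cells received compound for 16 hours at 37 C; substrate development ran 2 hours at room temperature.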

Row | Compound | activation
24 | CC(C)CCCCCCCCCCCCCCC(=O)O | 1.15%
25 | C=CCOc1nc(OCC=C)nc(OCC=C)n1 | -3.44%
26 | CCOC(=O)c1ccccc1C | 2.88%
27 | CCCCCCCCCCCC[N+](C)(C)C | 12.8%
28 | CCCC/C=C\CCCCCCCCCC=O | 0.222%
29 | CCCCCCCCCCCCN | -7.19%
30 | CCC(O)OCCCOC (configuration not stated) | -2.25%
31 | C=CCCCCCCCCCC | -0.565%
32 | CC(C)C(=O)OC(=O)C(C)C | -7.19%
33 | CC1=CC(=O)CC(C)(C)C1 | 0.625%
34 | CCCCCCCCCCCCCCCO | -0.317%
35 | O=S(=O)(O)c1cc(S(=O)(=O)O)c2c(N=Nc3ccccc3)c(O)ccc2c1 | -0.0659%
36 | Cc1ccc(C(C)(C)C)c(O)c1 | -4.17%
37 | CC(COc1ccc(C(C)(C)C)cc1)OS(=O)OCCCl (configuration not stated) | 8.46%
38 | CC(C)CCCCOC(=O)c1ccccc1C(=O)OCCCCC(C)C | -3.26%
39 | CC(C)C[C@H](NC(=O)OCC1c2ccccc2-c2ccccc21)C(=O)O | -3.17%
40 | CC(C)(C)[C@H](O)[C@H](Cc1ccc(Cl)cc1)n1cncn1 | -1.23% and -2.31%
41 | CCOC(=O)[C@H](C)Oc1ccc(Oc2nc3ccc(Cl)cc3o2)cc1 | -9.98%
42 | COCCOCCOCCOC | 0.451%
43 | CCOCCOCCOC(C)=O | 1.91%
44 | CCOCCOCCOCC | -1.74%
45 | CCOc1ccc(NC(=O)OC(C)C)cc1OCC | -0.775%
46 | CC(C)Nc1nc(N)nc(Cl)n1 | -1.43% and -0.514%
47 | CCC(C)OC(=O)N1CCCCC1CCO (configuration not stated) | -2.97%

assay: qHTS assay for small molecule activators of the nuclear factor-kappa B (NF-kB) signaling pathway (AID 651749; active = well fitted activation curve with a large enough effect in the signal ratio; the % refers to the signal ratio; also: % of control where 0% means no effect); conditions: NF-kB-bla ME-180 cells, beta-lactamase FRET ratio, 16 h; activation: active compounds read high
How it was run: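 Screening used 2,000 ME-180 reporter cells per well exposed to pinned compound (23 nL) or DMSO; after 16 hr at 37C, beta-lactamase expression under NF-kB control was assessed through FRET.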

Row | Compound | activation
48 | CC(C)CCCCCCCCCCCCCCC(=O)O | -0.531%
49 | CCCCCCCCCCCCc1ccccc1 | 1.6%
50 | C=CCOc1nc(OCC=C)nc(OCC=C)n1 | 0.86%
51 | CCOC(=O)c1ccccc1C | 0.727%
52 | CCCCCCCCCCCC[N+](C)(C)C | -3.69%
53 | CCCC/C=C\CCCCCCCCCC=O | -0.297%
54 | CCCCCCCCCCCCN | -1.82%
55 | CCC(O)OCCCOC (configuration not stated) | 1.22%
56 | CCCCCCCCCCCCCCC | -1.21%
57 | CC(C)(N=C=O)c1cccc(C(C)(C)N=C=O)c1 | -0.946%
58 | CCCCCCCC/C=C\CCCCCCCCO | -1.39%
59 | CCCCCCCC[Si](OCC)(OCC)OCC | 1.32%
60 | CCCCCCCCCCCCCCCO | -1.59%
61 | O=S(=O)(O)c1cc(S(=O)(=O)O)c2c(N=Nc3ccccc3)c(O)ccc2c1 | 1.12%
62 | Cc1ccc(C(C)(C)C)c(O)c1 | 0.363%
63 | CCOC(=O)C(C)Oc1ccc(Oc2nc3ccc(Cl)cc3o2)cc1 (configuration not stated) | 2.54%
64 | CCOC(=O)NCCOc1ccc(Oc2ccccc2)cc1 | 2.75%
65 | CC(C)CCCCOC(=O)c1ccccc1C(=O)OCCCCC(C)C | -2.54%
66 | COC(OC)(C(=O)c1ccccc1)c1ccccc1 | 0.121%
67 | CC(C)C[C@H](NC(=O)OCC1c2ccccc2-c2ccccc21)C(=O)O | 1.69%
68 | COC(=O)CCSCCC(=O)OC | -0.163%
69 | CC(C)(C)[C@H](O)[C@H](Cc1ccc(Cl)cc1)n1cncn1 | 1.04% and 0.72%
70 | CCOC(=O)[C@H](C)Oc1ccc(Oc2nc3ccc(Cl)cc3o2)cc1 | -0.102%
71 | COCCOCCOCCOC | 0.99%
72 | CCOCCOCCOCC | -0.223%
73 | CCOc1ccc(NC(=O)OC(C)C)cc1OCC | -0.916%
74 | CCCCCCC(C)(C)S | -2.27%
75 | CC(C)Nc1nc(N)nc(Cl)n1 | 0.272% and 0.556%
76 | CCC(C)OC(=O)N1CCCCC1CCO (configuration not stated) | -1.57%
77 | CCCCCCCCCC(=O)OC | 0.17%
